Source: the supplement of paper PMC6522484
± gives the standard deviation of the averaged measurements.

Legend:
DLD1 [1] = assay: cell viability (CellTiter-Glo) relative to plate median (fraction of plate median); higher = more viable cells; conditions: 5 µM; treatment time 24 h; reporter: 7TFP
Procedure, shortened: (§1)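 Library compounds were added at a final concentration of 5 µM for 24 h to colorectal cancer cells stably transduced with a lentiviral TCF/Wnt firefly luciferase reporter. Reported values are firefly luciferase or CellTiterGlo luminescence, normalised per well to the plate median. Each value averages two independent replicates.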

HCT116 = assay: as above; conditions: 5 µM; treatment time 24 h; reporter: TCF4/Wnt
Procedure, shortened: as §1

SW480 [2] = assay: as above; conditions: 5 µM; treatment time 24 h; reporter: 7TFP
Procedure, shortened: as §1

DLD1 [3] = assay: TCF/Wnt firefly luciferase reporter signal relative to plate median (fraction of plate median); higher = higher Wnt reporter signal; conditions: 5 µM; treatment time 24 h; reporter: 7TFP
Procedure, shortened: as §1

SW480 [4] = assay: as above; conditions: 5 µM; treatment time 24 h; reporter: 7TFP
Procedure, shortened: as §1

Compound | cell viability (DLD1 [1]) | cell viability (HCT116) | cell viability (SW480 [2]) | TCF/Wnt firefly luciferase reporter signal (DLD1 [3]) | TCF/Wnt firefly luciferase reporter signal (SW480 [4])
CC(C(=O)O)[C@H]1CCC2C3CC=C4C[C@@H](O)CC[C@]4(C)C3CC[C@@]21C (stereo partly drawn) [3beta-HYDROXY-23,24-BISNORCHOL-5-ENIC ACID] | 1.09 ± 0.057 | 1.05 ± 0.071 | 0.999 ± 0.016 | 1.01 ± 0.021 | 1.09 ± 0.028
COc1ccc(-c2coc3cc(O)cc(O)c3c2=O)cc1 | 1.01 ± 0.065 | 0.888 ± 0.016 | 1.01 ± 0.044 | 0.985 ± 0.16 | 1.05 ± 0.064
C/C=C/c1ccc(OC)cc1 | 1.07 ± 0.021 | 0.987 ± 0.047 | 1.03 ± 0.062 | 0.925 ± 0.12 | 0.943 ± 0.0014
Cc1occc(=O)c1O | 0.962 ± 0.0099 | 0.973 ± 0.039 | 0.936 ± 0.021 | 0.938 ± 0.1 | 0.85 ± 0.042
CN(C)CCOC(c1ccccc1)c1ccccc1 | 1.04 ± 0.028 | 1.06 ± 0.092 | 0.955 ± 0.013 | 1.2 | 1.19 ± 0.085
O=CN(O)CCCC(NC(=O)C(CO)NC(=O)C1COC(c2ccccc2O)=N1)C(=O)NCCC(=O)NC1CCCN(O)C1=O (stereo not given) [Oxachelin] | 0.9715 ± 0.0092 | 1.07 ± 0.16 | 1.03 ± 0.059 | 1.11 ± 0.021 | 1.03 ± 0.085
CCC(=O)O[C@@H]1[C@@H](OC2C(C)/C=C/C(=O)OC(C)C(CO[C@@H]3O[C@H](C)[C@@H](OC(=O)CC)[C@@H](OC)[C@H]3OC)C3OC3/C=C/C(=O)C(C)(O)CC2C)O[C@@H](C)C[C@H]1OC (stereo not given in full) [Chalcomycin B] | 1.04 ± 0.014 | 1.06 ± 0.064 | 1.11 ± 0.071 | 1.14 ± 0.12 | 0.972 ± 0.2
CC(=O)Oc1c(C)cccc1C(=O)O | 0.9705 ± 0.0064 | 0.966 ± 0.039 | 1.02 ± 0.063 | 0.884 ± 0.13 | 0.979 ± 0.087
COC(=O)[C@@H]1OC(=O)C2OC23[C@@]1(C)CCC1[C@@]2(C)CCC(=O)C(C)(C)C2C[C@@H](OC(C)=O)[C@]13C (stereo not given in full) | 0.993 ± 0.011 | 1.07 ± 0.078 | 1.01 ± 0.017 | 0.86 ± 0.037 | 1.03 ± 0.046
NS(=O)(=O)c1cc2c(cc1C(F)(F)F)NC(Cc1ccccc1)NS2(=O)=O (stereo not given) | 0.992 ± 0.04 | 0.969 ± 0.058 | 0.9875 ± 0.0035 | 0.836 ± 0.075 | 0.885 ± 0.064
COc1ccc(C(=O)c2ccccc2O)c(O)c1 | 0.953 ± 0.022 | 0.977 ± 0.0028 | 0.952 ± 0.016 | 1.16 ± 0.042 | 1.06 ± 0.057
NC(C(=O)O)C(O)C(=O)O (stereo not drawn) [d,l-threo-3-HYDROXYASPARTIC ACID] | 0.923 ± 0.036 | 1.09 ± 0.11 | 0.949 ± 0.044 | 1.14 ± 0.27 | 1.15 ± 0.064
CNCC[C@H](Oc1cccc2ccccc12)c1cccs1 | 1.03 ± 0.067 | 1.06 ± 0.021 | 1.05 ± 0.028 | 0.87 ± 0.023 | 0.97 ± 0.021
CC(=O)Oc1cc(C)c2c(c1C(OC(C)=O)OC(C)=O)Oc1c(c(C)c(OC(C)=O)c3c1C(OC(C)=O)OC3=O)OC2=O (stereo not given) | 0.969 ± 0.044 | 0.975 ± 0.025 | 0.943 ± 0.064 | 0.993 ± 0.081 | 1.18 ± 0.099
O=C1c2c(O)cccc2Cc2cccc(O)c21 | 0.945 ± 0.025 | 1.02 ± 0.074 | 1.08 ± 0.05 | 0.988 ± 0.031 | 0.933 ± 0.017
CN1CCC(=C2c3ccccc3CCc3sccc32)CC1 | 1.07 ± 0.014 | 1.14 ± 0.17 | 1.1 ± 0.064 | 1.05 ± 0.11 | 0.934 ± 0.061
CC[C@H]1OC(=O)C[C@@H](O)[C@H](C)[C@@H](O[C@@H]2O[C@H](C)[C@@H](O[C@H]3C[C@@](C)(O)[C@@H](O)[C@H](C)O3)[C@H](N(C)C)[C@H]2O)[C@@H](CC=O)C[C@@H](C)C(=O)/C=C/C(C)=C/[C@@H]1CO[C@@H]1O[C@H](C)[C@@H](O)[C@@H](OC)[C@H]1OC | 0.947 ± 0.046 | 1.08 ± 0.021 | 1.07 ± 0.021 | 1.1 ± 0.099 | 1.035 ± 0.0071
OCC(O)CN1CCN(c2ccccc2)CC1 (stereo not given) | 0.979 ± 0.058 | 0.995 ± 0.035 | 0.964 ± 0.033 | 0.83 ± 0.029 | 0.9255 ± 0.005
COc1cccc2c1C(=O)c1c(O)c3c(c(O)c1C2=O)CC(O)(C(C)O)CC3OC1CC(NC=O)C(O)C(C)O1 (stereo not given) [Baumycin C2] | 1.02 ± 0.035 | 1.005 ± 0.0071 | 1 ± 0.036 | 1.17 ± 0.12 | 1.05 ± 0.014
CCOc1ccc2nc(S(N)(=O)=O)sc2c1 | 0.972 ± 0.054 | 0.896 ± 0.15 | 0.961 ± 0.014 | 0.704 ± 0.088 | 0.891 ± 0.091
CCCCC(=O)Oc1ccccc1C(=O)O | 0.984 ± 0.013 | 0.98 ± 0.042 | 0.988 ± 0.018 | 1 ± 0.052 | 1 ± 0.2
CC1(C)C(=O)C=C[C@@]2(C)C1CC(=O)[C@@]1(C)C3=CC(=O)O[C@@H](c4ccoc4)[C@]3(C)CCC12 (stereo not given in full) | 0.921 ± 0.04 | 0.988 ± 0.045 | 0.977 ± 0.027 | 0.913 ± 0.03 | 0.956 ± 0.076
C[C@]12C=CC(=O)C=C1CC[C@H]1[C@@H]3C[C@@H](O)[C@](O)(C(=O)CO)[C@@]3(C)C[C@H](O)[C@@]12F | 0.999 ± 0.086 | 1.01 ± 0.047 | 0.982 ± 0.012 | 0.951 ± 0.069 | 0.89 ± 0.15
S=c1[nH]cnc2nc[nH]c12 | 0.733 ± 0.044 | 0.989 ± 0.1 | 0.932 ± 0.012 | 1.22 | 1.03 ± 0.021
C[C@H]1O[C@@H](O[C@H]2[C@@H](O)C[C@H](O[C@H]3[C@@H](O)C[C@H](O[C@H]4CC[C@@]5(C)[C@H](CC[C@@H]6[C@@H]5CC[C@]5(C)[C@@H](C7=CC(=O)OC7)CC[C@]65O)C4)O[C@@H]3C)O[C@@H]2C)C[C@H](O)[C@@H]1O | 0.706 ± 0.19 | 0.33 ± 0.2 | 0.774 ± 0.052 | 0.157 ± 0.14 | 0.32 ± 0.11
